TEAD-YAP inh – TEAD-YAP interaction inhibition; HEK-TIYL cells, TEAD-Gal4/YAP UAS-luciferase luminescence; inhibition, % at 9.12 µM; 640,000 compounds, 1.4% hits; in the data active means inhibition above about 32%;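 further: 0% = median of test compound wells and 100% = reference inhibitor wells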
MITF primary – inhibitors of human MITF; O75030; AlphaScreen MITF homodimerization, bead proximity signal; inhibition, % at 2.6 µM; 650,000 compounds, 0.91% hits; in the data active means inhibition above about 50%;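 further: 0% = vehicle wells with protein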
GPR151 activ – activates the human receptor GPR151; PathHunter beta-arrestin GPR151 cells, luminescence; activation, % at 11.2 µM; 650,000 compounds, 1% hits; AID 1508602; in the data active means activation above about 4.9%;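 further: 0% = median of compound wells and 100% = cells with positive control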
Target sequence (Q8TDV0 whole entry, looked up): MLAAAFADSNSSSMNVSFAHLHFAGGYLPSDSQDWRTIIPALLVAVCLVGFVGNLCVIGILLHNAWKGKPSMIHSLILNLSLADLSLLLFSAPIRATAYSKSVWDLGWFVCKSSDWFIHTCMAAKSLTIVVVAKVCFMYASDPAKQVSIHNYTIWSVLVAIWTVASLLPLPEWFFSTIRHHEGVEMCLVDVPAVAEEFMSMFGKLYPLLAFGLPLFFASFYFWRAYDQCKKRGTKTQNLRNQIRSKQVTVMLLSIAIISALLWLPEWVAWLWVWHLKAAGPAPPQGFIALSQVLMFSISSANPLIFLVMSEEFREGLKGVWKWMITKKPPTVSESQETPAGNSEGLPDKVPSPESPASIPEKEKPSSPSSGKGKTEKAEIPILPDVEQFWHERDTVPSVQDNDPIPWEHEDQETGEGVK
FBW7 activator – activators of human E3 ligase FBW7; Q969H0; AlphaScreen FBW7–phospho-cyclin E peptide binding, activator screen; normalized activity (activation), % at 26.1 µM; 650,000 compounds, 0.13% hits; in the data active means normalized activity above about 1.9%;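 further: purified mutant Fbw7 with reduced substrate affinity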
Numbers without * were called inactive; ! = not active in a repeat. Most compounds without a hit are left out; they make up all but 3.5% or so of the library.

SMILES	TEAD-YAP inh	MITF primary	GPR151 activ	FBW7 activator
COc1ccc(C(=O)Nn2c(SCC(=O)NC3CCCCC3)nc3ccccc3c2=O)cc1	81*	9	-1	0
CCCc1cc(-c2oncc2-c2ccc3c(c2)OCCO3)c(O)cc1OC	51*	-4	0	0
CCOC(=O)C1=C(C)NC2=C(C(=O)CC(c3ccccc3)C2)C1c1ccsc1 (stereo not drawn)	44*	-4	-1	0
COc1ccc(-c2nc(NCCN3CCOCC3)c3ncn(-c4ccsc4)c3n2)cn1	35*	20	-1	0
Cc1ccoc1C(=O)NCCNC(=O)c1occc1C	1	7	0	0
CCN(CC)S(=O)(=O)c1ccc(N=c2ccccn2C)cc1	3	-10	1	0
O=C1NC(=S)N/C1=C\c1ccc(-c2cccc([N+](=O)[O-])c2)o1	-3	-5	-1	0
CCC(C)NS(=O)(=O)c1ccc(Br)cc1 (stereo not drawn)	-5	8	1	0
CC1CCCC(NCc2c(C(=O)O)n(Cc3ccccc3Cl)c3ccccc23)C1C (stereo not drawn)	2	-6	-1	0
CC(C)(C)C(=O)Nc1ccc(C(=O)/C=C/c2ccco2)cc1	37*	-2	0	0
Cn1cc(-c2ccc3cnc(Nc4ccc(-n5cnc(N6CCOCC6)n5)cc4)cc3c2)cn1	83*	0	1	0
OC1CCC(Nc2nc(Nc3ccc(N4CCOCC4)cc3)c3ncn(-c4ccccc4)c3n2)CC1 (stereo not drawn)	38*	21	1	0
COc1ccccc1C1C(C(=O)OC2CCCC2)=C(C)NC2=C1C(=O)CC(c1ccccc1)C2 (stereo not drawn)	-2	2	1	2.6*
CCC(CC)NC(=O)c1ccc(C#N)cc1	-8	-1	-1	0
COc1ccc2cc3c(N)nn(C(=O)c4cc(OC)c(OC)c(OC)c4)c3nc2c1	51*	19	0	0
Clc1ccc(-n2ncc3c(N4CCCC4)ncnc32)cc1	35*	-3	3	0
c1ccc(-n2cnc3c(Nc4ccc(N5CCOCC5)cc4)nc(Nc4ccc(-n5ccnc5)cc4)nc32)cc1	41*	18	1	0
COc1cc(Nc2nc(NCc3cccnc3)c3ncn(-c4ccccc4)c3n2)cc(OC)c1OC	1	12	1	0
O=S(=O)(Cc1ccc(Cl)cc1)NCCCn1ccnc1	2	0	3	0
Cc1nc2ccccn2c1C(=O)N/N=C/c1ccc(O)c(O)c1O	8	76*	0	0
CCN(CC)c1nc(-c2ccc(C)cc2)nc2ccccc12	-16	-15	0	0
O=C1CCCC2=C1C(c1ccc(F)c(Oc3ccccc3)c1)Nc1ccc(C(=O)c3ccccc3)cc1N2 (stereo not drawn)	8	2	2	0
OC1(c2cccnc2)CCN(Cc2cccc(F)c2)CC1	5	7	0	0
CCOc1ccc(NC(=O)C(=O)NN=C2CCCCC2)cc1	-4	-16	1	0
COc1ccc2oc(=O)c(-c3csc(Nc4ccccc4OC)n3)cc2c1	48*	-5	1	0
SMILES	TEAD-YAP inh	MITF primary	GPR151 activ	FBW7 activator
Cc1ccc(CCC(=O)Nc2ncc(Cc3ccc(Cl)cc3)s2)o1	57*	1	4	0
CC(C)Oc1ccccc1/C=C1/SC(N2CCCC2)=NC1=O	38*	-6	-2	0
Cc1ccc(NC(=O)COc2ccccc2C)c(Br)c1	-27	1	0	0
COc1cccc(NC(=O)c2ccc(C)cc2)c1	62*	6	-10	0
Cc1ccccc1C(=O)Nc1ccc(C(=O)OC(C)C)cc1	-25	1	-1	0
CCCNc1nc(N2CCc3ccccc3C2)nc2c1ncn2-c1ccsc1	-26	22	0	0
COc1cccc(CN(CCCN(C)C)C(=O)c2cc3ccc(-c4ccncc4)cc3[nH]2)c1	-16	8	-1	0
COc1ccc(Cl)cc1NC(=O)N1CCC(Cn2cnc3ccccc32)CC1	-5	47	2	0
O=c1c(Cl)c(Cl)cnn1-c1ccccc1	93*	-4	0	0
O=C(CCN1CCc2ccccc2C1)c1ccc2c(c1)OCCO2	10	0	0	0
CCNC(=O)/C(C#N)=C/c1c(Oc2cc(C)ccc2C(C)C)nc2ccccn2c1=O	46*	6	-6	0
COc1ccc(N(/C=C2\Sc3ccccc3C2=O)C(=O)c2cccc(Cl)c2)cc1	51*	11	-9	0
O=C(COc1ccccc1)Nc1cc([N+](=O)[O-])ccc1O	56*	3	-8	0
COc1ccc(CNc2ccnc3c(-c4ccccc4)cnn23)cc1	-18	2	-1	1.9*
c1cc2c(cc1Nc1nc(N3CCCCC3)nc(N3CCCCC3)n1)OCO2	-5	1	-2	2.2*
CCOc1cc(/C=N/NC(=O)COc2ccc(Cl)cc2)ccc1O	15	-1	0	0
O=C(Nc1nc2ccc(-c3cn[nH]c3)cc2s1)C1COc2ccc(F)cc2C1 (stereo not drawn)	48*	14	-1	1
CC(C)n1cnc2c(NCCO)nc(N3CCCC3CO)nc21 (stereo not drawn)	17	0	-1	0
CN1CCC(=NNC(=O)C2COc3ccccc3O2)CC1 (stereo not drawn)	38*	-2	0	0
COc1ccc(S(=O)(=O)Nc2cc(S(N)(=O)=O)ccc2C)cc1	3	-2	2	0
COc1ccnc2c1c(=O)n(Cc1ccc([N+](=O)[O-])cc1)c(=O)n2C	-5	9	3	0
CCOC(=O)c1ccc(-n2c(C)cn3c4c(=O)n(C)c(=O)n(C)c4nc23)cc1	-1	-6	1	0
O=C(CCc1ccccc1)Nc1ccc(S(=O)(=O)N2CCc3ccccc32)cc1	4	8	1	0
CC(C)N1CCc2c(sc(NC(=O)Cc3ccccc3)c2C(N)=O)C1	-14	2	0	1
CC1CCC(NC(=O)CCn2c(=S)[nH]c3cc4c(cc3c2=O)OCO4)CC1 (stereo not drawn)	-10	-3	2	0
SMILES	TEAD-YAP inh	MITF primary	GPR151 activ	FBW7 activator
OCc1ccccc1-c1cnc2ccc(NCc3cccs3)nn12	4	13	0	0
Cc1ccc(OCC(=O)Nc2cccc(O)c2)cc1C	1	8	0	0
c1ccc(-c2cc(N3CCN(c4ccccn4)CC3)nc(-c3ccccn3)n2)nc1	71*	107*	1	-1
CCOc1cc(/C=C2/C(=O)ON=C2c2ccccc2)ccc1OC	4	67*	-1	0
CC1=C(C(=O)OCc2ccccc2)C(c2cccs2)n2ncnc2N1 (stereo not drawn)	-8	-10	1	0
CC(=O)N(C1=C(N2CCN(C)CC2)C(=O)c2ccccc2C1=O)c1cccc(F)c1	88*	-2	-2	0
O=C1CCCC2=C1C(c1cccc(Cl)c1)Nc1ccc(C(=O)c3ccccc3)cc1N2 (stereo not drawn)	70*	4	0	0

Screening results deposited in PubChem BioAssay by The Scripps Research Institute Molecular Screening Center.
